Compound activity: PubChem BioAssay, National Center for Advancing Translational Sciences (NCATS)
IL-1B inflam inh: blocks inflammasome-driven IL-1 beta release | THP-1 LPS/ATP IL-1B secretion, AlphaLISA, 16 h; active compounds read low | activity change, % at 57.5 µM | 4.7% of 360,000 active; in the data active means activity change below about -50%; inconclusive means mostly about -30% to -49%; further: on the % scale 0 is the no-effect control and ±100 the full control effect
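Secreted IL-1B measured by AlphaLISA bead assay after 16 h compound exposure of THP-1 cells; compounds (final up to 57.5 uM) added 1 h before LPS (250 ng/mL) and ATP (1.25 mM) stimulation; lower signal means less secretion.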
S2 tox: cell viability loss in ATXN counter-screen. S2 cells (HEK-293 line with an ATXN2-luciferase reporter) viability, CellTiter-Fluor protease fluorescence, 24 h. Potency, µM (top dose mostly 56.7 µM), actives largely listed as cytotoxic. 0.49% of 400,000 active; further: potency means the concentration at half of the fitted maximal effect; nearly all actives have a fitted effect of over 40% in size
ATXN2 expr inh: reduces ATXN2 reporter expression in HEK-293 cells. HEK-293 ATXN2-luciferase reporter, luminescence, 24 h. Potency, µM (doses to about 57 µM), for inactives: top-dose activity change, negative = inhibition, hits mostly inhibitors. 0.72% of 360,000 active; further: potency means the concentration at half of the fitted maximal effect; on the % scale 0 is the no-effect control and ±100 the full control effect; nearly all actives have a fitted effect of over 55% in size
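qHTS (up to 57 uM final) was run with 24 h compound exposure of reporter cells at 37 °C. Each well was multiplexed: SteadyGlo luminescence measured ATXN2-luciferase expression after a fluorogenic Gly-Phe-AFC viability readout (25 uM final).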
SW480 rereplic: DNA re-replication induction in SW480 cells; 1.8% of 340,000 active; Potency, µM (highest dose often 46.1 µM), for the others: top-dose re-replication activation, actives largely listed as activators; SW480 DNA re-replication, Hoechst DNA content imaging, 48 h; further: potency means the concentration at half of the fitted maximal effect; % of control where 0% means no effect; nearly all actives have a fitted effect of over 55% in size
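Readout is total intensity of Hoechst-stained nuclei, excited at 405 nm and collected at 500-530 nm. Compound treatment lasted 48 hr at 37 C in 5% CO2 before staining.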
MCF10A rerep: induces DNA re-replication in MCF 10a normal breast cells; 2.9% of 350,000 active; MCF 10A DNA re-replication, Hoechst nuclear intensity, 48 h; Potency, µM (series often up to 46.1 µM), for inactives: at the top dose activity, positive = re-replication, actives largely listed as activators; further: potency means the concentration at half of the fitted maximal effect; % of control where 0% means no effect; nearly all actives have a fitted effect of over 50% in size
PINK1 modulator: changes PINK1 expression; PINK1 immunofluorescence, high-content cytometry, 24 h; Potency, µM (highest dose often 76.6 µM), without a hit: at the highest dose activation (PINK1 increase), hits mostly activators; 0.2% of 410,000 active; AID 624263; active means well fitted activation curve with a large enough effect; inconclusive means small, poorly fitted or top-dose-only effect; cell line not stated here; further: potency means the concentration at half of the fitted maximal effect; % of control where 0% means no effect; nearly all actives have a fitted effect of over 65% in size
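Cells are seeded, rested 12 hours, then given compound at five concentrations or DMSO for 24 hours. After fixation, blocking and antibody staining, PINK1 amount and mitochondrial localization are scored; CCCP serves as control.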
* hit, by the source's call; i = inactive; ? = inconclusive; . = no result given; [ ] = another dose, or the depositor's remark. An excerpt weighted towards active compounds, which were near 7.1% of everything screened. Unless noted, the call rests on the fitted dose curve; in most records, active means well fitted curve in the direction sought with a large enough effect; inconclusive means small, poorly fitted or top-dose-only effect, or another doubt; inactive means no such curve, though single readings can be large; an effect the other way counts as inactive or inconclusive.

SMILES | IL-1B inflam inh | S2 tox | ATXN2 expr inh | SW480 rereplic | MCF10A rerep | PINK1 modulator
O=C(CNC(=O)c1ccccc1)OCC(=O)c1cccc2ccccc12 | . | . | . | . | . | -1%
COc1ccc(C(=O)Nc2ccc3oc(-c4ccc5ccccc5c4)nc3c2)cc1Br | . | . | . | . | . | 1%
COc1ccc(-c2cc(C(C)=O)c(C)n2CCC(=O)Nc2cccc(C)c2C)cc1 | . | . | . | . | . | 5%
COc1ccc(-c2ccc3[nH]c4c(c3c2)CCN2C[C@@H]([C@H](C)OC(=O)Nc3cc(Cl)cc(Cl)c3)[C@@H](N(C)C(=O)Nc3cc(Cl)cc(Cl)c3)C[C@@H]42)cc1 | -18 | ? | -6% | . | . | 0%
CN1C(=O)/C(=C/c2coc3ccc(O)cc3c2=O)SC1=S | 14 | i | . | 2% | 3% | ?
FC(F)(F)c1nnc2c(Sc3ccc(Cl)cc3)nc3ccccc3n12 | -52* | i | ? | ? | 472%[0.0737 µM] | -3%
OCCN1CCN(c2ncnc3sc(-c4ccccc4)cc23)CC1 | -93* | i | -14% | 14% | ? | 1%
COc1ccc(NS(=O)(=O)c2ccc3c(c2)CC(C)N3C(C)=O)c(OC)c1 (centres undefined) | . | i | -13% | . | . | 3%
O=C(N/N=C/c1ccc(N2CCOCC2)cc1)c1cccs1 | 1 | i | 13% | 6.5µM* | 3% | 5%
CCOC(=O)Cc1csc(NC(=O)c2ccc(S(=O)(=O)N3CCCC3)cc2)n1 | -54* | i | -12% | -3% | -9% | -2%[38.3 µM]
Cc1ccc(OCC(=O)Nc2cccc(C(=O)OCc3cc(=O)n4nc(C)sc4n3)c2)cc1 | . | . | . | . | . | 1%
CCN(CC)CCNC(=O)c1ccc(NC(=O)c2cccc(S(=O)(=O)N(C)C3CCCCC3)c2)cc1 | -14 | i | -15% | 74% | -6% | -1%
COc1ccc(CNCC(O)COc2ccc3[nH]c(=O)ccc3c2)cc1OC (centres undefined) | . | i | . | . | . | .
CCOC(=O)C1=C(N)n2c(s/c(=C\c3ccco3)c2=O)=C(C(=O)OCC)C1c1ccco1 (centres undefined) | 8 | i | -5% | ? | 5.8µM* | ?
Cc1cccc(N2CCN(C(=O)C3CCN(c4ncnc5c4nc4n5CCCCC4)CC3)CC2C)c1 (centres undefined) | ? | ? | ? | ? | 15µM* | -1%
C/C(=N\N=C(N)N)c1cccc(Cl)c1 | -57* | i | -22% | -3% | 0% | 1%
O=C1NN(c2ccc(F)cc2)C(=O)/C1=C/c1cccs1 | -51* | i | -31% | 0% | 5% | -3%
NCCCN(Cc1ccccc1)c1ccc(Br)cn1 | . | . | . | . | . | 1%
CCn1c(CNC(=O)c2cccnc2)cc2ccccc21 | 16 | i | . | 3% | 5% | 1%
Cc1ccc(NS(=O)(=O)c2cc(NC(=O)c3ccc4c(c3)NC(=O)CS4)ccc2C)c(C)c1 | -115* | ? | ? | -1% | ? | 2%
C=CCN(CC=C)S(=O)(=O)c1ccc2nc(NC(=O)C(C)C)sc2c1 | 28 | i | -26% | ? | 8.2µM* | 7%
O=C(Oc1c(CN2CCOCC2)cc(Cl)c2cccnc12)c1cccs1 | -58* | ? | ? | 8.2µM* | ? | 1%
Cc1ccc(C(=O)Nc2ccc3c(c2)N(C)C(=O)c2ccccc2S3)cc1 | . | ? | ? | . | . | 0%
O=C(C#Cc1ccccc1)c1cccc([N+](=O)[O-])c1 | -74* | . | 22µM* | 7.3µM* | 2.9µM* | -4%
CCc1ccccc1N(C(=O)CNC(=O)c1ccco1)C(C(=O)NC1CCCC1)c1cccnc1 (centres undefined) | 5 | i | -14% | -25% | -1% | 7%
SMILES | IL-1B inflam inh | S2 tox | ATXN2 expr inh | SW480 rereplic | MCF10A rerep | PINK1 modulator
CCc1cc(=O)oc2cc3occ(-c4ccc(OC)c(F)c4)c3cc12 | 42 | . | ? | ? | 2.3µM* | 14%
O=S(=O)(Nc1nc(-c2sccc2Cl)cs1)c1cc(Cl)ccc1Cl | 35 | ? | -13% | -1% | 8.2µM* | 26%
Cc1cccc2cc(C#N)c(NCCCn3ccnc3)nc12 | -26 | i | 3% | ? | ? | 0%
CC1CN(c2c(F)c(N)c3c(=O)c(C(=O)O)cn(C4CC4)c3c2F)CC(C)N1 (centres undefined) | . | . | . | -8% | -2% | .
O=C(CSc1nnc(C2CC2)n1-c1ccccc1)N1CCCC1 | 3 | i | 8% | -12% | 8% | 3%
CCOC(=O)c1[nH]c2ccccc2c1NC(=O)c1ccc(OC(C)C)cc1 | . | i | 7% | . | . | 5%
Cc1ccc(N2C(N)=C(C#N)C(c3ccsc3)C3=C2CC(C)(C)CC3=O)cc1 (centres undefined) | -55* | i | -3% | -2%[9.22 µM] | ? | 1%
Cn1cnc([N+](=O)[O-])c1S(=O)(=O)Oc1ccccc1 | -94* | . | ? | 4.1µM* | 7.3µM* | 0%
Cc1ccsc1CN(Cc1ccco1)C(=O)c1ccc(Cl)cc1 | . | . | . | . | . | 2%
O=C(Nc1ccc(Br)cc1Cl)c1ccc(OCC2CCCO2)cc1 (centres undefined) | -81* | i | 3% | 22% | ? | 1%
CCOc1ccc2nc(NC(=O)CN3CCN(CC)CC3)sc2c1 | 5 | i | . | 3% | 10% | 0%
CC(=O)N1CCN(c2ccc(NCc3ccc(-c4ccc(Br)cc4)o3)cc2)CC1 | . | ? | ? | 13µM* | 23µM* | ?
COc1cccc2[nH]c3c(N4CCC(C)CC4)ncnc3c12 | -52* | i | -3% | -1% | 17% | 7%[38.3 µM]
COc1ccc(CCNc2nc(-c3ccncc3)cs2)cc1OC | -21 | i | -31% | -5% | 0% | 1%
COC(=O)C[C@@H]1CC[C@H](NC(=O)Nc2ccc(OC)cc2)[C@@H](CO)O1 | -57* | . | . | . | . | .
CCOc1ccc2nc(N/C(N)=N/C(=S)Nc3cccc(C)c3)nc(C)c2c1 | ? | i | -12% | -7% | -2% | 3%
COc1ccc(-c2cc(-c3ccccc3)nc(N)n2)c(O)c1 | ? | i | 56% | 3% | 14% | 0%
